# From paper PMC7819943, “Rice protein-binding microarrays: a tool to detect cis-acting elements near promoter regions in rice”
# Whole data set: some 35,000 sequences, median “fluorescence intensity (a.u.)” near 10,000, cut for the highest 2% near 52,000. What follows is part of a selection rich in the highest values, with near analogues and random picks from the rest.
# Target: T1, OsWOX13 (Oryza sativa, UniProt Q5QMM3 1-267)
# T1 sequence: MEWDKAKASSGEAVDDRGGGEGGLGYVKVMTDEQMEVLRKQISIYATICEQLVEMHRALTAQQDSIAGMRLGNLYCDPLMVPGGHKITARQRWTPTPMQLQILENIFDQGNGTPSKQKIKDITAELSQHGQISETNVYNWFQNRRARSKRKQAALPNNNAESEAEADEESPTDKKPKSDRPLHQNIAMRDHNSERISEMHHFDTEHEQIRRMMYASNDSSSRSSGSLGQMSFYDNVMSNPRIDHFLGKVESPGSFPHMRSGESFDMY
# Experiment: protein-binding microarray (RPBM); PBS, 2% BSA, 51.3 ng/ul salmon testes DNA, 50 uM zinc acetate, 200 nM TF, 25 C, 1 h; high values mean tight binding
# Settings: protein: recombinant; tags: N-terminal polyhistidine and DsRed monomer fusion (pET32a); label: CyDye5-dUTP incorporated in the synthesized complementary strand; 3' TTTTT single-stranded linker to array surface; dsDNA, one strand shown
# How it was run: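 The binding signal for each feature is its fluorescence intensity in arbitrary units. An Axon 4000B scanner was used to read a custom Agilent array that had been made double-stranded with Cy5-dUTP primer extension, blocked with 2% BSA, incubated at 25 °C for 1 h with 200 nM protein in PBS, 2% BSA, salmon testes DNA and 50 µM zinc acetate, and washed. The protein was an N-terminal polyhistidine–DsRed transcription factor fusion from E. coli BL21-CodonPlus, purified on Ni–NTA.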
row,Sequence,binding signal
1,TTTTGATTGGCCGAGGAGAAGGCGAAACAGACTGCCACTGCGGAGTCACCTAGTGCAG,53800 fluorescence intensity (a.u.)
2,TAAACCTAATTAATCATCATTAGCAAATGTTTACTGTAGCCGGAGTCACCTAGTGCAG,30400 fluorescence intensity (a.u.)
3,TACACGAGATTGGAGGCACTAGGCCTCAGTACATGGCACGCGGAGTCACCTAGTGCAG,3870 fluorescence intensity (a.u.)
4,GAGATTTGTTTGATGTATCAGGGTGTCACGTTGTCATGTTCGGAGTCACCTAGTGCAG,3440 fluorescence intensity (a.u.)
5,TTAATTGTAAGTTTAACTATTGCTACTTCGCTTGCAGCGTCGGAGTCACCTAGTGCAG,13600 fluorescence intensity (a.u.)
6,TTAAATTATATTTATATCAAATTATACTTTGATCAATACTCGGAGTCACCTAGTGCAG,39900 fluorescence intensity (a.u.)
7,GCTTGATTGCCACACAAATTTTGACAATACGACCCTTTACCGGAGTCACCTAGTGCAG,42900 fluorescence intensity (a.u.)
8,AATGTCTGCAATTAATCAATCTGTTAATCTGTTATTAGTACGGAGTCACCTAGTGCAG,21900 fluorescence intensity (a.u.)
9,AATTAATTGTCTGATCAGTGATCTTTATTAACTGTCGACGCGGAGTCACCTAGTGCAG,28400 fluorescence intensity (a.u.)
10,AGACTAATTGAAGCTAGGATATATGATGCAAGGAGAGAGGCGGAGTCACCTAGTGCAG,29500 fluorescence intensity (a.u.)
11,TTATAATTGACACTACGAGAATGGGTCTTTACTGCCGGTTCGGAGTCACCTAGTGCAG,57700 fluorescence intensity (a.u.)
12,GCCTAAGATAATTGATAAGAGTGCTTAAAGTGTACAACCGCGGAGTCACCTAGTGCAG,37500 fluorescence intensity (a.u.)
13,CTGATTAAGATCACTAATTGATCTGTCCACATTGCATCCTCGGAGTCACCTAGTGCAG,54800 fluorescence intensity (a.u.)
14,TACGGCTAATTATGGACTAATTAGACTCAAAAGATTCATGCGGAGTCACCTAGTGCAG,53800 fluorescence intensity (a.u.)
15,ATTCTGATTGGCAAGTTGGTTATTCCTTTTCTGATTGGTTCGGAGTCACCTAGTGCAG,60700 fluorescence intensity (a.u.)
16,ACTGATTTGTTTTATTGTTTTGATTTTAATCCTCTCAATTCGGAGTCACCTAGTGCAG,38800 fluorescence intensity (a.u.)
17,GCGATTAAATGTACAGTAAATAGGGATGAACAATATACGACGGAGTCACCTAGTGCAG,3570 fluorescence intensity (a.u.)
18,AAAGTAATTAGTGTTTTCTTGATTAGTCTTTTCCTTGTATCGGAGTCACCTAGTGCAG,42700 fluorescence intensity (a.u.)
19,GTCAAATTTATGGCATTGATAGAGTTTTAGTAGGGGTGTTCGGAGTCACCTAGTGCAG,21000 fluorescence intensity (a.u.)
20,GCAATAATTAATAAGGCTCTAGGATAATTCAAATGGTTTTCGGAGTCACCTAGTGCAG,9520 fluorescence intensity (a.u.)
21,ATTAATTATGTCATAAACTGTTGTTGATTTGTGCCAGTTTCGGAGTCACCTAGTGCAG,39500 fluorescence intensity (a.u.)
22,TTTGACCTTTGTTCTGATTGCTACAACGAGGGAAAGTTTACGGAGTCACCTAGTGCAG,4690 fluorescence intensity (a.u.)

row,Sequence,binding signal
1,GATGAACATTGATTTGCTCGGATCTTGGATGCTGTTTGTGCGGAGTCACCTAGTGCAG,20800 fluorescence intensity (a.u.)
2,TCGATTGACTGGACGAGGAATAGTAACCCTGCACATTGTGCGGAGTCACCTAGTGCAG,44100 fluorescence intensity (a.u.)
3,TATTCAAATCATTTAAGTAATTATTTATTCTTTTCATATCCGGAGTCACCTAGTGCAG,10000 fluorescence intensity (a.u.)
4,AATGACATGGCAATCTCACCTTGGAGGTTTGTGCTTTGAACGGAGTCACCTAGTGCAG,4460 fluorescence intensity (a.u.)
5,AAACGATTGATCACAATCCACGCATCGTGCCTCTCTCGCCCGGAGTCACCTAGTGCAG,14300 fluorescence intensity (a.u.)
6,CATTTACTAATTTGTTTGCTTGATTGTCCTGGCGAAATTGCGGAGTCACCTAGTGCAG,40000 fluorescence intensity (a.u.)
7,ACTTAATTGGATAGATAAATTTAAGTTATATTTAATATGGCGGAGTCACCTAGTGCAG,64900 fluorescence intensity (a.u.)
8,GTTAAACTAATTTGAATTTGTTAGTACAGTTTGCATTTCACGGAGTCACCTAGTGCAG,25500 fluorescence intensity (a.u.)
9,ATTAAATTTTAAAATTTAATTTTAAATTGATTTTGATATTCGGAGTCACCTAGTGCAG,42600 fluorescence intensity (a.u.)
10,TTTATTTAATTGATTCGATGAACTTTGTGCCATTAAAATTCGGAGTCACCTAGTGCAG,35000 fluorescence intensity (a.u.)
11,CTTTAATTTCTTCTTCTTTTCCACATATAATAATAATATACGGAGTCACCTAGTGCAG,4030 fluorescence intensity (a.u.)
12,GTGATTGGATCTGTAATTATCAATCTCTCTCTCTCTCTCTCGGAGTCACCTAGTGCAG,64600 fluorescence intensity (a.u.)
13,CTCCACTAATTACTCCACCCAACCATTGGATTCAATGGGCCGGAGTCACCTAGTGCAG,21700 fluorescence intensity (a.u.)
14,GCATGTTGATTATACCAGTAAGTTTCACGCACGCACACCGCGGAGTCACCTAGTGCAG,13000 fluorescence intensity (a.u.)
15,ATAATTGATTGCTTTTGATGATTTCACCCTTATTTTGCTGCGGAGTCACCTAGTGCAG,65100 fluorescence intensity (a.u.)
16,TTGAATCAATGACTGATCATTGCCCAGACTGCTATTTTCCCGGAGTCACCTAGTGCAG,7090 fluorescence intensity (a.u.)
17,GACAGGATTATCACCTATTTGTCAACAGTTCACCAGGAGCCGGAGTCACCTAGTGCAG,3360 fluorescence intensity (a.u.)
18,ACTTTTCTATTTAATTTTATCTATTTTCTTAATAACTATGCGGAGTCACCTAGTGCAG,4340 fluorescence intensity (a.u.)
19,TAAATTGACATGATTAATTGAAACCACGCCATTCAGCAATCGGAGTCACCTAGTGCAG,65500 fluorescence intensity (a.u.)
20,TCAAAATTAGAAGTTTGAAGAAATTGGAACGATGTGATGGCGGAGTCACCTAGTGCAG,7940 fluorescence intensity (a.u.)
21,ATGCCATCCAATCAAGCCACGACGATCCACAGCCATAGTGCGGAGTCACCTAGTGCAG,11500 fluorescence intensity (a.u.)
22,CATCAACATATAATTGATTAAATATTAATTATAACAAACTCGGAGTCACCTAGTGCAG,45700 fluorescence intensity (a.u.)
